The text below walks through data of PubChem BioAssay AID504333 (National Center for Advancing Translational Sciences (NCATS), 2011).

Each structure is given as a SMILES string. “And” between values parts separate entries of the source, which are not always exact repeats. Equal entries are not always repeated. Hit rate of the full screen: of about 360,000 compounds, about 16,000 (4.4%) were called active. About 9% were inconclusive and are not listed. Calls follow the shape of the dose curve; as a rule, active = well fitted inhibition curve with a large enough effect; inconclusive = small, poorly fitted or top-dose-only effect; inactive = no such curve, though single readings can be large or run the other way. Shown is part of a subset that was picked to be rich in actives. A call without a number means that no potency is given here. Some compounds were tested as several samples or in several runs, with calls that do not always agree.
Potency is read from the fitted curve at half-maximal effect.

Chain of Bromodomain adjacent to zinc finger domain protein 2B (Homo sapiens) (Q9UIF8 whole entry, looked up, the tested form may be a part): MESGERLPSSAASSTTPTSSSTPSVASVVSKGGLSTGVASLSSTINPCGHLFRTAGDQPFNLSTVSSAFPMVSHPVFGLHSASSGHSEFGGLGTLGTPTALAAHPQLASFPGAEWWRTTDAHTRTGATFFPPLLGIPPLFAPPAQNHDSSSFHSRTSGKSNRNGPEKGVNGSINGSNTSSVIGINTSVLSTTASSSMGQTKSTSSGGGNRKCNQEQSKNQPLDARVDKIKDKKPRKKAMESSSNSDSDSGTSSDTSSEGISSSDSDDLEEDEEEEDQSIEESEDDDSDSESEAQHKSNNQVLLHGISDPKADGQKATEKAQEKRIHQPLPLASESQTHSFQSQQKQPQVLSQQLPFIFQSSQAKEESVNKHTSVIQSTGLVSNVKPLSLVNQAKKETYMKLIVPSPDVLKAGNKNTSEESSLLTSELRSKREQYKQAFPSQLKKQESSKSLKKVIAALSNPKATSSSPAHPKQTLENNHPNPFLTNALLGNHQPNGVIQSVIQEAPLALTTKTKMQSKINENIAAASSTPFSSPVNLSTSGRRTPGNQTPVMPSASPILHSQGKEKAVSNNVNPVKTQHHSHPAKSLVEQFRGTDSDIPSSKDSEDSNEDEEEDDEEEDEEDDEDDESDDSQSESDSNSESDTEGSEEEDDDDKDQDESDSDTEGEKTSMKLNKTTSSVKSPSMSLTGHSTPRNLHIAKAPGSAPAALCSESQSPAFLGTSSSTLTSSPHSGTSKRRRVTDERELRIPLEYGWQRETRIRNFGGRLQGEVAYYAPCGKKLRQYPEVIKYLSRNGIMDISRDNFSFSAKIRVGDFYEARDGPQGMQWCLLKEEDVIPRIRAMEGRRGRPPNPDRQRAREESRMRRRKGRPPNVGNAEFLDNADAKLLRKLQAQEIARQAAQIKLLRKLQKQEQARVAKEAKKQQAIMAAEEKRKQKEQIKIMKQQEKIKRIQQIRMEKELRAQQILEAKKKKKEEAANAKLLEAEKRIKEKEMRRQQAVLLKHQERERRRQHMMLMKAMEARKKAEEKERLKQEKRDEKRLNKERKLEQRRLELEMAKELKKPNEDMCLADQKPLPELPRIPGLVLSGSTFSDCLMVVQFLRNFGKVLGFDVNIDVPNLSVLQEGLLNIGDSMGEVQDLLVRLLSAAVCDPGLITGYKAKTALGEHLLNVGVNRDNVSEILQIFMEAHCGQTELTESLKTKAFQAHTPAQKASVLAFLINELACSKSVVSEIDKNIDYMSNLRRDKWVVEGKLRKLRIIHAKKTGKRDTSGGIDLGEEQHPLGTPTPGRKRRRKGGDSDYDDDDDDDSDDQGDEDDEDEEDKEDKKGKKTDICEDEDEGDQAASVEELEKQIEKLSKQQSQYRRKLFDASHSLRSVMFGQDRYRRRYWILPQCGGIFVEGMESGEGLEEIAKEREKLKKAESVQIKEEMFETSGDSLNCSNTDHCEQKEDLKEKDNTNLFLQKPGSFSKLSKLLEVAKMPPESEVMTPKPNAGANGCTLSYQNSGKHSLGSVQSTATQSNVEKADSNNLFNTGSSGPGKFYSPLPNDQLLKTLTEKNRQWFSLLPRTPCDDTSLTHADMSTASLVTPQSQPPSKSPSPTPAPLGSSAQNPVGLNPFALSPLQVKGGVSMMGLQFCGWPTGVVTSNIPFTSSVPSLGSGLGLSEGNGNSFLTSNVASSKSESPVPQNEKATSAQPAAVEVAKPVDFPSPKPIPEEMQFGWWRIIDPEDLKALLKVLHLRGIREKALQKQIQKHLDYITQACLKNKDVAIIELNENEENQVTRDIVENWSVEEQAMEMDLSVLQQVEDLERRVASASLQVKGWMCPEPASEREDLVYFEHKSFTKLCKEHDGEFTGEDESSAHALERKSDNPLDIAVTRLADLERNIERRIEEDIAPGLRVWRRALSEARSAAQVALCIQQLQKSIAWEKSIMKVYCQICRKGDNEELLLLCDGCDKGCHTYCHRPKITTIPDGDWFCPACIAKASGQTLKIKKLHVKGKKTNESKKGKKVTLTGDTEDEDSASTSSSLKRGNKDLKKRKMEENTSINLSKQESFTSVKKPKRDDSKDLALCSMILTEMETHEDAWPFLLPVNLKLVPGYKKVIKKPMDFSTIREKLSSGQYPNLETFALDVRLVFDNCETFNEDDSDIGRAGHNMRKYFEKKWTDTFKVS

This test has as its target Bromodomain adjacent to zinc finger domain protein 2B (Homo sapiens) (UniProt Q9UIF8). Put plainly: qHTS Assay for Inhibitors of BAZ2B. Also: nearly all actives have a fitted effect of over 60% in size. The conditions noted are these: AlphaScreen BAZ2B-H3K14Ac peptide displacement; series mostly up to 114 µM. The method in brief: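 Compounds, titrated to a top concentration of 110 uM, were incubated 30 min at room temperature with preformed BAZ2B/acetyl-K14 H3 peptide complex (50 nM each). Proximity signal was measured by AlphaScreen after 20 min with beads.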
Turning to `O=C(NC1CCCC1)C(=O)c1c[nH]c2ccccc12`, the Potency entry was “inactive”.

`Cc1ccc(C(=O)Nc2ccc3c(c2)OCO3)cc1S(=O)(=O)N1CCCCC1`: the Potency entry was “inactive”. Then `O=C(Nc1nnc(C2=COCCO2)o1)c1ccc([N+](=O)[O-])s1`, with 79.4 µM (active); and `CCOc1ccccc1NC(=O)Cn1c(=O)n(Cc2ccco2)c(=O)c2sc3ccccc3c21`, with “inactive”; and `CCOC(=O)c1scc(-c2ccccc2)c1S(=O)(=O)Nc1ccccc1F`, with “inactive”. Consider `CN(C)c1nc(-c2cccnc2)nc(-c2ccc(Cl)cc2)c1C#N`, for which the Potency result is “inactive”. Consider `COc1ccc(-c2nc(SCC(=O)N3CCCC3)n[nH]2)cc1`, for which the Potency result is “inactive”. For `CCCc1cc(=O)n2[nH]c(NCc3ccc(CC)cc3)nc2n1` the value was “inactive”; for `CN(C)c1ccnc2sc3c(=O)n(Cc4ccccc4)cnc3c12`, “inactive”. As for `Cc1cccc(NC(=S)NCc2ccc3[nH]c4c(c3c2)CCCC4)c1`, the Potency is 39.8 µM (active). For `CNc1ccc(-c2nc(-c3ccco3)no2)cc1[N+](=O)[O-]` the value was “inactive”; for `COc1cc(/C=C2/C(=O)NN(c3cccc(Cl)c3)C2=O)cc(Br)c1O`, 39.8 µM (active); for `Cc1ccc(C)c(Cn2c(C)c(CNCc3ccc(F)cc3)c(C(=O)O)c2C)c1`, “inactive”. For `Cc1cccc(-n2cnc(C(=O)Nc3cccnc3)c2)n1` the value was “inactive”; for `O=c1n(Cc2cccc(C(F)(F)F)c2)c2ccccc2c2nc(-c3ccccc3)nn12`, “inactive”. For the compound `O=C(CSc1nccn1-c1ccc(F)cc1)Nc1cccc2ccccc12`, the Potency is 7.94 µM (active). Then `COc1cc(CN2CCC(C(N)=O)CC2)ccc1OCc1ccccc1`, with “inactive”; and `COc1ccc(CNC(=O)Cc2coc3ccc(C(C)C)cc23)cc1`, with “inactive”. For `O=C(CCc1ccccc1)NNc1ccc(F)cc1` the value was “inactive”. For `O=C(Nc1ccc(-n2ccnc2P(=O)(O)c2ccccc2)cc1)c1ccccc1Br` the value was 44.7 µM (active); for `COc1ccccc1C(=O)OCc1cc(=O)n2nc(-c3cccs3)sc2n1`, “inactive”; for `COc1ccc(NC(=O)c2cnc(NS(=O)(=O)c3ccccc3)nc2)cc1`, “inactive”. As to `Cc1ccc(-n2c3nc(=O)[nH]c(=O)c-3cc3c(Cl)cccc32)cc1`, the Potency result was “inactive”. In the case of `COC(=O)c1ccc(NC(=O)c2cnn(-c3ccc(Cl)cc3)c2C2CCN(C(=O)OC(C)(C)C)CC2)cc1`, the Potency entry was “inactive”. As for `O=C(N/N=C/c1ccco1)c1ccc(C(=O)N/N=C/c2ccco2)o1`, the Potency was 56.2 µM (active). Then `COc1ccc2[nH]cc(CCN3C(=O)c4ccc(C(=O)O)cc4C3=O)c2c1`, with “inactive”. Then `Cc1ccccc1OCC(=O)Nc1nnc(S(=O)(=O)N2CCCC2)s1`, with “inactive and 3.55 µM (active)”. Then `COC(=O)c1ccc(NC(=O)c2cc(S(=O)(=O)N3CCC(C)CC3)cn2C)cc1`, with “inactive”; and `COc1ccc(CCNc2ncnc3onc(-c4ccc(Cl)cc4)c23)c(OC)c1`, with “inactive”; and `Nc1cc(N)nc(SCc2ccc(Cl)cc2)n1`, with “inactive”. With `COc1cc(/C=C/C2=CC(C)(C)NC(=S)N2)cc(OC)c1OC`, the Potency result is “inactive”. As for `Cc1ccc(CN2CCC(CNC(=O)c3cnn(-c4ccccc4Cl)c3C3CCN(C(=O)OC(C)(C)C)CC3)CC2)cc1`, the Potency entry was “inactive”.

As for `Cc1cc(F)ccc1NS(=O)(=O)c1ccc(-n2cccn2)cc1`, the Potency result was “inactive”. Then `COc1ccc(-c2noc(CSc3nc4ccc(C)cc4[nH]3)n2)cc1`, with “inactive”; and `CCCC1CCC(=NNC(=S)NCCc2ccccc2)CC1` (centres undefined), with 10 µM (active). For `CC(C)c1c(O)nc(SCCOc2ccc(Cl)cc2)[nH]c1=O` the value was “inactive”; for `COC(=O)c1cc(C(=O)NC(C)C2CC3CCC2C3)cc([N+](=O)[O-])c1` (centres undefined), “inactive”; for `COc1cc(C(=O)NCCc2csc3nc(-c4ccccc4C)nn23)cc(OC)c1OC`, “inactive”.

With `COc1ccc(CN2C(=O)C(NC(=O)c3cccc(C)c3)(C(F)(F)F)N=C2c2ccccc2)cc1` (centres undefined), the Potency entry is “inactive”. For `Cc1ccc(C(=O)NC(=S)NCCN2CCOCC2)cc1` the value was “inactive”; for `CCCCCC(=O)Nc1ccc(S(=O)(=O)Nc2ccc(Cl)nn2)cc1`, “inactive”; for `CCOC(=O)C1CCN(c2nc3c(S(=O)(=O)c4ccc(CC)cc4)nnn3c3ccc(Cl)cc23)CC1`, “inactive”. Regarding `O=C(Cc1cccs1)Nc1nnc(SCc2ccc(F)cc2)s1`, the Potency result was “inactive”. Then `CCCN(C(=O)Cn1cc(S(=O)(=O)N2CCN(c3ccccc3F)CC2)c2ccccc2c1=O)c1cccc(C)c1`, with “inactive”. Then `COc1cc(OC)cc(C(=O)Nc2cc3nn(-c4ccccc4)nc3cc2Cl)c1`, with “inactive”; and `COc1ccc(-c2nc3ccc(C(=O)NCc4ccc(C)cc4)cc3nc2-c2ccc(OC)cc2)cc1`, with “inactive”. Then `Brc1ccc(OCCn2ccnc2)cc1`, with “inactive”; and `CC(=O)c1c(C)n(-c2ccc(N(C)C)cc2)c2ccc(OCC(N)=O)cc12`, with 50.1 µM (active); and `Cc1c(Cl)cccc1NC(=O)CCS(=O)(=O)c1ccc2c(c1)oc(=O)n2C`, with “inactive”.

As for `CCc1cccc(NC(=O)CN(c2ccc(C)c(C)c2)S(=O)(=O)c2ccsc2C(=O)OC)c1`, the Potency entry is “inactive”. For `Cc1ccc(Cl)cc1N(C)C(=O)Cn1nc(Cc2cccnc2)c2ccccc2c1=O` the value was “inactive”; for `CCOC(=O)N1CCN(C(c2cccnc2)c2ccc3cccnc3c2O)CC1` (centres undefined), 15.8 µM (active); for `Cc1cccc(NC(=O)CSc2nnc(CNC(=O)c3cccc(C)c3)n2-c2ccccc2)c1`, “inactive”. For `O=C(NCCCn1ccnc1)c1ccccc1F`, the Potency entry is “inactive”. For `COc1ccc(NCCc2ccccn2)cc1` the value was 56.2 µM (active); for `CCC(=O)N1c2ccccc2CC1C(=O)N1CCN(c2ccccc2F)CC1` (centres undefined), “inactive”; for `CCC(=O)Nc1sc(C(=O)Nc2ccccc2)c(C)c1C(=O)OC`, “inactive”. For `CN(C(=O)CN1C(=O)/C(=C/c2ccc(Cl)cc2)SC1=S)C1CCS(=O)(=O)C1` (centres undefined) the value was “inactive”; for `Cc1oc(-c2ccccc2)nc1Cn1c(SCc2cccc(C(F)(F)F)c2)nc2cccnc21`, “inactive”. For `CCOC(=O)N1CCC(NC(=O)c2cnn(-c3cccc(C)c3)c2C2CCN(C(=O)OC(C)(C)C)CC2)CC1` the value was “inactive”.

As for `COc1ccc(OC)c(-n2nnc(-c3nc(-c4cc(OC)c(OC)c(OC)c4)no3)c2C)c1`, the Potency entry is “inactive”.

With `O=C(NCc1ccc2c(c1)CCN2C(=O)c1ccccc1)c1ccccc1`, the Potency entry is “inactive”. On to `C#CCOCCOCCOCCNc1nc(N2CCN(C(=O)CCCCCCCCCCNC(=O)[C@H]([C@@H](C)CC)n3cc(CCCCN=C(N)N)nn3)CC2)nc(N2CCN(C(=O)CCCCCCCCCCNC(=O)[C@H](CO)n3cc(CCCSC)nn3)CC2)n1`, for which the Potency is 50.1 µM (active). With `CC(C)C(c1nnnn1C(C)(C)C)N1CCN(Cc2cccnc2)CC1` (centres undefined), the Potency was 56.2 µM (active).
